In PubChem BioAssay AID1159577 (Broad Institute, 2015):
In all, about 1,300 compounds went through this assay and about 240 (18%) were called active. Roughly 8% stayed inconclusive and do not appear here. How the calls were made is not given here. These entries were drawn from the full list. Results with a measured potency or affinity are listed apart.

experiment: HepG2 cell cytotoxicity, dose response, cytotoxicity control, cherry-picked samples (AID 1159577); settings: HepG2 cytotoxicity counterscreen, plate reader; series mostly up to 19.5 µM; activity change, negative = cytotoxicity: at the top concentration;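 further: 0% = neutral control wells and -100% = positive control wells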

Q: With `COc1ccc(-c2ccc3c(c2)[C@@H]2[C@@H](CCN2Cc2ccncc2)[C@@H](CO)N3)cc1` as the compound, how does the “activity change, negative = cytotoxicity” value read?
A: 0.859% [at 21 µM] (inactive)

Q: For `CO[C@@H]1CN(C)C(=O)c2ccc(NC(=O)Nc3ccc(F)cc3)cc2OC[C@@H](C)N(C(=O)c2ccc(F)cc2)C[C@H]1C`, which “activity change, negative = cytotoxicity” value is on record?
A: -20.5% (inactive)

Q: With `CC(C)CC#Cc1ccc([C@H]2[C@@H](CO)N3C(=O)CN(C(=O)Cc4ccccc4)C[C@H]23)cc1` as the compound, how does the “activity change, negative = cytotoxicity” value read?
A: 4.84% (inactive)

Q: For `C[C@H](CO)N1C[C@H](C)[C@@H](CN(C)C(=O)Nc2ccc(-c3ccccc3)cc2)OCc2ccccc2-c2c(n(C)c3ccccc23)C1=O`, which “activity change, negative = cytotoxicity” value is on record?
A: 8.31% (inactive)

Q: With `COc1ccc2c3c([nH]c2c1)[C@H](CO)N(Cc1ccccc1Cl)CC31CCN(C(C)=O)CC1` as the compound, how does the “activity change, negative = cytotoxicity” value read?
A: -18% (inactive)

Q: Which “activity change, negative = cytotoxicity” value does the source give for `C[C@@H]1CN([C@H](C)CO)C(=O)c2cc(C#Cc3ccccc3F)cnc2O[C@H]1CN(C)C(=O)c1ccc2c(c1)OCO2` here?
A: 25.6% (inactive)

Q: With `COc1ccc(-c2ccccc2[C@H]2[C@@H](C#N)N(C(=O)C3CCCC3)[C@H]2CO)cc1` as the compound, how does the “activity change, negative = cytotoxicity” value read?
A: -5.04% (inactive)

Q: With `CN1c2ccc(C3=CCCCC3)cc2[C@H]2[C@H](CCN2C(=O)C2CC2)[C@@H]1CO` as the compound, how does the “activity change, negative = cytotoxicity” value read?
A: -2.49% (inactive)

Q: Which “activity change, negative = cytotoxicity” value does the source give for `COC(=O)c1ccc(CN2CC(=O)N3[C@H](CO)[C@@H](c4ccc(-c5ccccc5F)cc4)[C@H]3C2)cc1` here?
A: 5.03% (inactive)

Q: Which “activity change, negative = cytotoxicity” value does the source give for `CC(C)NC(=O)N1CCCCN2[C@H](CO)[C@@H](c3ccc(C#C[C@H](C)O)cc3)[C@@H]2C1` here?
A: -6.05% (inactive)

Q: With `CCC(=O)N1CCC2(CC1)CN(C(=O)Nc1ccc(F)cc1)[C@@H](CO)c1c2c2ccc(OC)cc2n1C` as the compound, how does the “activity change, negative = cytotoxicity” value read?
A: 7.49% (inactive)

Q: Which “activity change, negative = cytotoxicity” value does the source give for `C[C@H]1CN([C@@H](C)CO)C(=O)c2cc(NC(=O)Cc3cn(C)c4ccccc34)ccc2O[C@H]1CN(C)S(=O)(=O)c1cccs1` here?
A: 23.9% (inactive)

Q: With `C[C@@H]1CN([C@H](C)CO)S(=O)(=O)c2ccc(-c3ccncc3)cc2O[C@@H]1CN(C)Cc1ccc(Oc2ccccc2)cc1` as the compound, how does the “activity change, negative = cytotoxicity” value read?
A: -27.5% (inactive)

Q: For `C[C@@H]1CN([C@H](C)CO)C(=O)c2cccc(NC(=O)Nc3cccc4ccccc34)c2O[C@@H]1CN(C)C(=O)Nc1ccc(F)cc1`, which “activity change, negative = cytotoxicity” value is on record?
A: -28.1% (inactive)

Q: With `C/C=C/c1ccc2c(c1)[C@H]1[C@H](CCN1C(=O)c1cccc(F)c1)[C@H](CO)N2` as the compound, how does the “activity change, negative = cytotoxicity” value read?
A: -6.44% (inactive)

Q: With `C[C@@H](NC(=O)C[C@H]1C[C@@H]2c3cc(NS(=O)(=O)c4ccc(F)cc4)ccc3O[C@@H]2[C@H](CO)O1)c1ccccc1` as the compound, how does the “activity change, negative = cytotoxicity” value read?
A: -1.47% (inactive)

Q: Which “activity change, negative = cytotoxicity” value does the source give for `O=C(O)C[C@@H]1C[C@@H]2c3cc(NS(=O)(=O)c4ccccc4)ccc3O[C@@H]2[C@H](CO)O1` here?
A: -22.3% (inactive)

Q: Which “activity change, negative = cytotoxicity” value does the source give for `CCS(=O)(=O)N1CCC2(CC1)CN(Cc1ccc3c(c1)OCO3)[C@@H](CO)c1[nH]c3cc(OC)ccc3c12` here?
A: -14.1% (inactive)

Q: For `CCCNC(=O)N1[C@H](C#N)[C@H](c2ccc(C#Cc3cccc(F)c3)cc2)[C@H]1CO`, which “activity change, negative = cytotoxicity” value is on record?
A: -1.23% (inactive)

Q: For `O=C(Cc1ccncc1)N1CC[C@@H]2[C@@H](CO)Nc3ccc(-c4cccc(F)c4)cc3[C@@H]21`, which “activity change, negative = cytotoxicity” value is on record?
A: 9.47% (inactive)

Q: Which “activity change, negative = cytotoxicity” value does the source give for `N#Cc1cccc(-c2ccc3c(c2)[C@@H]2[C@@H](CCN2Cc2cncnc2)[C@H](CO)N3)c1` here?
A: -6.56% [at 21 µM] (inactive)

Q: Which “activity change, negative = cytotoxicity” value does the source give for `O=C(C1CCCC1)N1CC[C@@H]2[C@H]1c1cc(-c3cccc(F)c3)ccc1N[C@@H]2CO` here?
A: 1.55% (inactive)

Q: Which “activity change, negative = cytotoxicity” value does the source give for `N#Cc1cccc(-c2ccc3c(c2)[C@H]2[C@H](CCN2Cc2ccncc2)[C@@H](CO)N3)c1` here?
A: -4.34% [at 21 µM] (inactive)

Q: With `COc1ccc(S(=O)(=O)N(C)C[C@H]2Oc3c(NC(=O)Nc4ccc5c(c4)OCO5)cccc3C(=O)N([C@@H](C)CO)C[C@H]2C)cc1` as the compound, how does the “activity change, negative = cytotoxicity” value read?
A: -19.6% (inactive)

Q: With `CCc1nc(N2[C@H](C#N)[C@H](c3ccccc3-c3ccccc3F)[C@H]2CO)sc1C` as the compound, how does the “activity change, negative = cytotoxicity” value read?
A: -24% (inactive)

Q: With `COc1ccc(CN2CC3(CN(C(=O)Cc4ccccc4)C3)c3c([nH]c4cc(OC)ccc34)[C@H]2CO)cc1` as the compound, how does the “activity change, negative = cytotoxicity” value read?
A: -13.9% [at 21 µM] (inactive)

Q: With `CO[C@H]1CN(C)C(=O)c2ccc(NC(=O)Nc3cc(F)ccc3F)cc2OC[C@@H](C)N(C)C[C@H]1C` as the compound, how does the “activity change, negative = cytotoxicity” value read?
A: 10.8% (inactive)

Q: With `COc1ccc2c3c(n(C)c2c1)[C@H](CO)N(C(=O)CC1CC1)CC31CCN(Cc2nccs2)CC1` as the compound, how does the “activity change, negative = cytotoxicity” value read?
A: -4.39% (inactive)

Q: With `Cc1ccccc1S(=O)(=O)N1[C@H](C#N)[C@H](c2ccc(C#CC3CCCC3)cc2)[C@@H]1CO` as the compound, how does the “activity change, negative = cytotoxicity” value read?
A: -7.23% (inactive)

Q: For `CN1c2ccc(C#Cc3cccnc3)cc2[C@@H]2[C@@H](CCN2S(=O)(=O)c2ccccc2F)[C@@H]1CO`, which “activity change, negative = cytotoxicity” value is on record?
A: 18.3% (inactive)

Q: For `Cc1ccc(S(=O)(=O)N(C)C[C@H]2OCc3ccccc3-c3c(n(C)c4ccccc34)C(=O)N([C@@H](C)CO)C[C@@H]2C)cc1`, which “activity change, negative = cytotoxicity” value is on record?
A: 22.6% (inactive)

Q: For `O=S(=O)(c1ccc(-c2ccccc2)cc1)N1C[C@@H]2N[C@H](C1)[C@@H]2c1ccc(-c2cccnc2)cc1`, which “activity change, negative = cytotoxicity” value is on record?
A: -36.2% (inactive)

Q: For `Cc1ccc(-c2ccc(C3[C@@H]4CN(S(=O)(=O)c5ccccc5)C[C@H]3N4)cc2)cc1` (stereo not given in full), which “activity change, negative = cytotoxicity” value is on record?
A: -22.7% (inactive)

Q: For `N#Cc1ccc(-c2ccc(C3[C@@H]4CN(S(=O)(=O)c5ccc(F)cc5)C[C@H]3N4)cc2)cc1` (stereo not given in full), which “activity change, negative = cytotoxicity” value is on record?
A: 18.2% (inactive)

Q: Which “activity change, negative = cytotoxicity” value does the source give for `Cn1cnc(S(=O)(=O)N2C[C@@H]3N[C@H](C2)C3c2ccc(-c3ccccc3F)cc2)c1` (stereo not given in full) here?
A: -4.06% (inactive)

Q: For `Cc1ccc(S(=O)(=O)N2C[C@@H]3N[C@H](C2)C3c2ccc(-c3ccncc3)cc2)cc1` (stereo not given in full), which “activity change, negative = cytotoxicity” value is on record?
A: -10.5% [at 21 µM] (inactive)

Q: With `O=S(=O)(c1ccc(F)cc1)N1C[C@@H]2N[C@H](C1)C2c1ccc(-c2ccc(F)cc2)cc1` (stereo not given in full) as the compound, how does the “activity change, negative = cytotoxicity” value read?
A: -10.6% (inactive)

Q: Which “activity change, negative = cytotoxicity” value does the source give for `COc1cccc(-c2ccc3c(c2)[C@H]2[C@H](CCN2C(=O)C2CCCC2)[C@H](CO)N3)c1` here?
A: -23.9% [at 21 µM] (inactive)

Q: For `COc1ccc2c3c(n(C)c2c1)[C@@H](CO)N(C(=O)c1ccc(F)cc1)CC31CCN(C(=O)Nc2ccc(F)cc2)CC1`, which “activity change, negative = cytotoxicity” value is on record?
A: 0.95% (inactive)

Q: For `COc1ccc(NC(=O)N(C)C[C@@H]2Oc3cc(-c4ccc(C)cc4)ccc3S(=O)(=O)N([C@@H](C)CO)C[C@@H]2C)cc1`, which “activity change, negative = cytotoxicity” value is on record?
A: -13.5% (inactive)

Q: Which “activity change, negative = cytotoxicity” value does the source give for `COc1ccc(C#Cc2ccc3c(c2)[C@H]2[C@H](CCN2C(=O)C2CCC2)[C@H](CO)N3)cc1` here?
A: -4.14% [at 21 µM] (inactive)

Q: With `OC[C@@H]1CC[C@@H]2O[C@H](CCc3ccc(C#CCc4ccccc4)cc3)[C@H](n3cc(-c4ccccc4)nn3)C[C@@H]2O1` as the compound, how does the “activity change, negative = cytotoxicity” value read?
A: -19.3% (inactive)

Q: Which “activity change, negative = cytotoxicity” value does the source give for `C[C@@H]1CN([C@H](C)CO)C(=O)c2cccc(NC(=O)Nc3cccc4ccccc34)c2O[C@H]1CN(C)C(=O)NC1CCCCC1` here?
A: 16.1% (inactive)

Q: With `CCCNC(=O)N1CC(=O)N2[C@@H](CO)[C@@H](c3ccc(C#Cc4cccc(OC)c4)cc3)[C@@H]2C1` as the compound, how does the “activity change, negative = cytotoxicity” value read?
A: 4.91% (inactive)

Q: For `COc1cccc(S(=O)(=O)N(C)C[C@@H]2Oc3ncc(C#Cc4ccc(OC)c(OC)c4)cc3C(=O)N([C@H](C)CO)C[C@@H]2C)c1`, which “activity change, negative = cytotoxicity” value is on record?
A: 29.1% (inactive)
